Whole data set: some 2,300 sequences, median “median log2 fold change of GCK-ALFA target abundance (FLAG IP / Myc IP barcode read proportion)” near 0.095, cut for the lowest 2% near -0.47. What follows is part of a selection rich in the lowest values, with near analogues and random picks from the rest.
B1: LC3A_28_934 (protein)
chain: MTVEERIKKALEEAEKAAKAGEPVVITIKVTSKDTQEEIDKLIKTIKEIAEILKNVKGAAIIVDVDAGVPQERIDKIADTLEEIEKKYPNINAILALDED
B2: LC3A_3_1491 (protein)
chain: MEELLERMREVLEARGASEEQIEEVLEAVEELLELGYEETVEELIELFEANPDLDPEQIVTAVLITLEVAEEEDLSEEELVERARRIFEDVAEIEALDEE
B3: LC3A_3_1490 (protein)
chain: REELLERMRAVLEARGASPEQIAEVLEAAERLLELGYEETVETLIELFEANPDLDPLDIVTAVLITLEVAEEEDLSEEELVERAREIFENVREIEALDEN
B4: LC3A_28_1022 (protein)
chain: SALDEELEALRAEVEAALARGEDVLLEVTIKPTDSLEEVRRKMERVKEIALEASKRGKVDVLIDVEKGVSQEKIDIVMDAAEELEEEDPSVNVIIALEEE
B5: LC3A_141_383 (protein)
chain: MKKEFEMEATKETADEVFKFMEEVEKETLEMIKESGGKPVKMKVKITATNEKTGEVVEKEEEYIVTEENADLVADGIEIEVLSLLDRVGGKVKVKVTLES
B6: LC3A_28_1063 (protein)
chain: SKVEAEIKKALAEAKEAVAAGEEALVTITIDDSDSDEDVEKKLKTMEEIAELTKTLPRTTILVDIDSSRKEEISKKVSEVGDKLEKKYPNVTVIIALSEE
B7: LC3A_147_431 (protein)
chain: YITTVDIDVLTKDAEEEVIKAAKEIEEELKAKGYEVELEIEVEELENGEKYIHIKITVKTETEEEAKEAADYIVDKFEELEEKLKDKILGSIISVEIEEA
B8: LC3A_147_511 (protein)
chain: YEVEVDVDIITKDAEEEVIEEFKEIAEELKKKGYEVELEIEVEELENGITYIHVKITVKTETEEEAKEVANYILDKIDEIEEKLKDKILGSMISVEIIKK
B9: LC3A_free_8_2456 (protein)
chain: SSQKLVDTAVKLLEEMEKELTELAKKEGLSRLDILELELEIGSLIAEVISLVDKSPEEILETTKEGLEEIIELAKELGEEVAKLAEEKSKEIIEELEKLI
B10: LC3A_28_1295 (protein)
chain: SEIEKNLKEALAEAKKAKAEGKQVVITVKVPGDATQEEIELVIKGLEEIAKVLEDVPNQTIIIDVEAGVKQEHIDLLADRAEEIEKKYPNVTVIIALDED
B11: LC3A_28_1058 (protein)
chain: MSIEEQLEKALEEAKEAVKKGEEALVELKINKDSTEEDVEKVLETMKEIAELTKDLPSVSIVVDVDHENKEEVTKKVSELGDELEKKYPNVTVIIALSEE
B12: LC3A_28_1049 (protein)
chain: SPIEEELKRALEEAKEAVARGEEALIRLTIGKDATEEDVEKVLETMEEIAELTKSLPRVDIVVDVDSENKEEVTKKIAEKGEELEKKYPNVTVYIALSEE
B13: LC3A_28_738 (protein)
chain: SAIEKELEKAIKEAKEAAKAKEPKVITITVPGTANEEDIELVIKALEEIAEILKDVKDQAIIIDVDGKLDPELLKKLMDKAEEIEEKYPNVTVIIALDEE
B14: LC3A_free_8_2444 (protein)
chain: STQKLVDEVTELLDEMEERVEEKAKELGLSELDILDLSLLIGSLIAEIISAVDKSIEEIRKIVEEDMEEIIEEARELSEEIAEIVEETKERILELIDEAE
B15: LC3A_28_1082 (protein)
chain: SAVDAQIAAALAALRAAKAAGEEALLTLTLTEDATQEDVDRLIAGLEEIAELARDAARVTVVIDLDGKIPQEHIDRIADAAERIEERVPNVTVIIALDEE
B16: LC3A_free_39_2223 (protein)
chain: SEEEIEKLIKEVAKESGIDYEELKKKIEEIKEVGKLSNEQILEIVKAILEAVKAGADAKEILEEALKLTKELVAAGKSPEEIKEEILELIEDYRNLVPLD
B17: LC3A_3_1370 (protein)
chain: MEEEKAATLAELKAAGKSEETIAAVEKTLDALIEKGYEEAAKTFMELLKELKDLSDEILLAFAEDVLKAVEEEDLSEEELIKFIKEEATIARNEQEIIEL
B18: LC3A_28_1052 (protein)
chain: SHIDEQIEKALKEAEEAKAKGEEALIELHIGKDANEEDVEKVLETIEKIAEITKDLPSVTIIVDVDNPNKEEVTKKIDEVGEELAKKYPNVTVIIALSEE
B19: LC3A_28_1053 (protein)
chain: SAIDKQLEAALAEARAAAAAGEEALITLTIPENATEEDVEKVLATIREIAEITKDLPATTIIVDVDNKNQEEVTKKIDEVGEELAKKYPNVTVIIALSEN
B20: LC3A_free_46_2334 (protein)
chain: TLVVVEVDVLAPDRATAEAFVADLEARIRARLAEAGIDAEVEVELEEGPDGKTFRVTVKVRLKDPEADPQEVADLVVDAIDESAEEHGLSYIISVEIIEE
B21: LC3A_28_811 (protein)
chain: SHVDEVIAAVKEEGEKLKNSKEDVLLEVRVSGDITVEEAERLMDAIEEIARELAKNRKVYIVITAEEPISQEVLDTILDRAEEIEEKYPNVSVIVALPEE
B22: LC3A_3_1711 (protein)
chain: GEELIEEAEKILKEKGLSEETKKAVLEALKALLEKGYINAAKELIKLLKEAKDLSDEVILDFAKDVLEYVKTEDVSEEETIKKIKEEYEIAKNEEEIEEL
B23: LC3A_free_46_2301 (protein)
chain: IKVEIDIYFGAAPLEKIEEAAKRLTETAEKKAKELGAEVEIEVKITKNEDGTYTLEIRITAKVKTLEDANKFIQAISDKVDEINKELGIAAIMSIEVIEE
B24: LC3A_3_1472 (protein)
chain: LEERLEEVLKRLREAGASEEVLEAVREAYEKLKELGHEEAAKTFIEEMEKLVGLPSELLLAFAEDVLAAVEKYADDPEKLIEEIKSIAAATRNEAEIIEL
B25: LC3A_28_903 (protein)
chain: SPALESAEKALKEVKKAVAAGNQEPLVLEVKAPSTQEDVDKLLKLLEEIAEEASKLKGVSIIIDIDESVSQENRDRIIDKAEELEEKYPNVTIIIALPES
B26: LC3A_17_539 (protein)
chain: KEELKEELKKLIEEAEKLVEEVKPYIPEEAEKAKKRLKEAKKLLEEGKLKEAAELLAETADEMADAVSETEWEDPLKRTLLELEFDSLAIEAESILLKLE
B27: LC3A_28_1059 (protein)
chain: MSIEEELEEALEEAREAVERGEEALIELTIDEDATEEDVELVLETMEEIAELTKDLPRTTIVVDVDHKNKEEVTKLVSEKGDRLEKRYPNVTVIIALSEE
B28: LC3A_28_671 (protein)
chain: SALEEQLEKALAEAKKLAAKGEPGVIVIEVPGDATEEEIERLIKTLEEIAEILKDVKGSAIVIELDKDLKEEHRQRIIDAAERINEKYPNVTVIIAMEER
B29: LC3A_45_1922 (protein)
chain: MYEATLDLLVPKELAEEAYELIKKLLEELEKKRGPNFKVDYETLDASYEASKDEEDVYLEVKIYAPTEEEALDAAIEIEEELSKELGGKVASIISVKKVP

What follows are binders tested against MAP1LC3A, Q9H492 (assay: median log2 fold change of GCK-ALFA target abundance (FLAG IP / Myc IP barcode read proportion) (log2 ratio); each designed protein is fused to an ALFA-tag nanobody in HEK293 cells to bring the named protein to FLAG-tagged glucokinase (GCK); Myc marks an untargeted standard; higher = target protein stabilised (more abundant)). Settings: target protein: 3xFLAG-MCP-GCK-ALFA reporter; HEK293 landing pad (RPLP).
Method in brief: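 Binders fused to an ALFA nanobody were recombined as a library into HEK293 landing-pad cells, which were induced with 2 μg mL^−1 doxycycline and then transfected to express a FLAG-tagged target and a Myc-tagged standard. After 48 h, circular RNA barcodes recovered by anti-FLAG and anti-Myc immunoprecipitation of lysates were reverse transcribed, amplified and sequenced. Each binder's target abundance is the median log2 ratio of FLAG to Myc barcode read proportions, from barcodes present at ≥10^−7 in both replicates, binders carrying ≥3 barcodes per replicate, a 10^−6 pseudocount and pooled replicates.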
In the case of B1, the “median log2 fold change” value is reported as 0.252.
For B2, the “median log2 fold change” value was -0.577.
For B3, the “median log2 fold change” value was -0.342.
For B4, the “median log2 fold change” value was 0.00506.
For B5, the “median log2 fold change” value was 0.328.
B6 was tested, and the “median log2 fold change” value was 0.0338.
In the case of B7, the “median log2 fold change” value is reported as 0.117.
With B8 the “median log2 fold change” value was -0.745.
B9 was tested, and the “median log2 fold change” value was -0.163.
With B10 the “median log2 fold change” value was 0.184.
B11 was tested, and the “median log2 fold change” value was -0.699.
For B12, the “median log2 fold change” value was 0.00401.
For B13, the “median log2 fold change” value was 0.167.
For B14, the “median log2 fold change” value was -0.324.
B15 was tested, and the “median log2 fold change” value was 0.081.
B16 was tested, and the “median log2 fold change” value was -0.0674.
With B17 the “median log2 fold change” value was 0.233.
In the case of B18, the “median log2 fold change” value is reported as -0.553.
In the case of B19, the “median log2 fold change” value is reported as -0.454.
With B20 the “median log2 fold change” value was 0.0611.
With B21 the “median log2 fold change” value was -0.124.
In the case of B22, the “median log2 fold change” value is reported as -0.0281.
B23 was tested, and the “median log2 fold change” value was -0.0458.
In the case of B24, the “median log2 fold change” value is reported as 0.213.
B25 was tested, and the “median log2 fold change” value was -0.303.
With B26 the “median log2 fold change” value was -0.51.
In the case of B27, the “median log2 fold change” value is reported as -0.148.
For B28, the “median log2 fold change” value was 0.0757.
For B29, the “median log2 fold change” value was -0.405.
